Data published in PubChem BioAssay AID1159580 (chemical genetic matrix, 2015).
Among all 5,500 compounds or so, about 2,000 (36%) were called active. Roughly 18% stayed inconclusive and do not appear here. Cut-off read from the data, not from the text of the source: active = normalized growth mostly below about 0.91 (no sharp cut-off); inconclusive = no clear call, values can overlap the other calls; inactive = mostly above about 0.92. The list shows a part of the results.

Experiment: chemical genetic growth profiling, strain panel (AID 1159580);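 note: tested at 20 µM; growth read once vehicle control cultures reached saturation at 30 °C; 1 = growth at the plate median or of vehicle wells; lower values mean less growth of the strain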
Details: S. cerevisiae deletion strains, growth OD

Measured: normalized growth

O=c1cc(-c2ccc(O)cc2)oc2ccc(O)cc12
inactive: locus YAL021C, strain ccr4, stronger effect = lower value 0.99 | locus YAL026C, strain drs2, stronger effect = lower value 0.956 | locus YAL030W, strain snc1, stronger effect = lower value 0.972 | locus YBL061C, strain skt5, stronger effect = lower value 0.964 | locus YBR009C, strain hhf1, stronger effect = lower value 0.936 | locus YBR023C, strain chs3, stronger effect = lower value 0.987 | locus YBR171W, strain sec66, stronger effect = lower value 0.981 | locus YBR231C, strain swc5, stronger effect = lower value 0.979 | locus YBR279W, strain paf1, stronger effect = lower value 0.978 | locus YCL011C, strain gbp2, stronger effect = lower value 0.949 | locus YCL016C, strain dcc1, stronger effect = lower value 0.981 | locus YCL061C, strain MRC1, stronger effect = lower value 0.987 | locus YCL069W, strain vba3, stronger effect = lower value 0.98 | locus YCR088W, strain abp1, stronger effect = lower value 0.977 | locus YDL005C, strain med2, stronger effect = lower value 0.969 | locus YDL040C, strain nat1, stronger effect = lower value 0.985 | locus YDR001C, strain nth1, stronger effect = lower value 0.97 | locus YDR069C, strain doa4, stronger effect = lower value 0.922 | locus YDR137W, strain rgp1, stronger effect = lower value 0.96 | locus YDR159W, strain sac3, stronger effect = lower value 0.954 | locus YDR195W, strain ref2 0.943 | locus YDR297W, strain sur2, stronger effect = lower value 0.958 | locus YDR334W, strain swr1, stronger effect = lower value 0.976 | locus YDR335W, strain msn5, stronger effect = lower value 0.979 | locus YDR392W, strain spt3, stronger effect = lower value 0.935 | locus YEL003W, strain gim4, stronger effect = lower value 0.97 | locus YEL037C, strain rad23, stronger effect = lower value 0.971 | locus YEL061C, strain CIN8 (second series), stronger effect = lower value 0.952 | locus YER015W, strain faa2, stronger effect = lower value 0.997 | locus YER016W, strain bim1, stronger effect = lower value 0.983 | locus YER111C, strain swi4, stronger effect = lower value 0.973 | locus YER155C, strain BEM2 (second series), stronger effect = lower value 0.963 | locus YFR010W, strain ubp6, stronger effect = lower value 0.938 | locus YGL167C, strain pmr1, stronger effect = lower value 0.949 | locus YGL173C, strain kem1, stronger effect = lower value 0.961 | locus YGL227W, strain vid30, stronger effect = lower value 0.96 | locus YGL240W, strain doc1, stronger effect = lower value 0.964 | locus YGL253W, strain hxk2, stronger effect = lower value 0.992 | locus YHR013C, strain ard1, stronger effect = lower value 0.938 | locus YHR027C, strain rpn1, stronger effect = lower value 0.962 | locus YHR030C, strain SLT2, stronger effect = lower value 0.989 | locus YHR079C, strain IRE1, stronger effect = lower value 0.992 | locus YHR142W, strain chs7, stronger effect = lower value 0.976 | locus YJL092W, strain hpr5, stronger effect = lower value 0.984 | locus YJL095W, strain BCK1 (second series), stronger effect = lower value 0.978 | locus YJL095W, strain BCK1, stronger effect = lower value 1 | locus YJL115W, strain asf1, stronger effect = lower value 0.978 | locus YJL129C, strain trk1, stronger effect = lower value 0.942 | locus YJL154C, strain vps35, stronger effect = lower value 0.991 | locus YJL164C, strain tpk1, stronger effect = lower value 0.958 | locus YJL166W, strain qcr8, stronger effect = lower value 0.977 | locus YJL187C, strain SWE1, stronger effect = lower value 0.973 | locus YJR066W, strain TOR1, stronger effect = lower value 0.933 | locus YKL160W, strain elf1, stronger effect = lower value 0.987 | locus YKR026C, strain gcn3, stronger effect = lower value 0.963 | locus YKR091W, strain srl3, stronger effect = lower value 0.984 | locus YLL001W, strain dnm1, stronger effect = lower value 0.964 | locus YLL026W, stronger effect = lower value 0.986 | locus YLL041C, strain sdh2, stronger effect = lower value 0.995 | locus YLR027C, strain aat2, stronger effect = lower value 0.971 | locus YLR113W, strain HOG1, stronger effect = lower value 0.951 | locus YLR221C, strain rsa3, stronger effect = lower value 0.988 | locus YLR258W, strain gsy2, stronger effect = lower value 0.977 | locus YLR262C, strain YPT6 (second series), stronger effect = lower value 0.959 | locus YLR320W, strain mms22, stronger effect = lower value 0.964 | locus YLR342W, strain FKS1, stronger effect = lower value 0.97 | locus YLR357W, strain rsc2, stronger effect = lower value 0.982 | locus YLR370C, strain arc18, stronger effect = lower value 0.947 | locus YLR384C, strain iki3, stronger effect = lower value 0.969 | locus YML120C, strain ndi1, stronger effect = lower value 0.956 | locus YMR058W, strain fet3, stronger effect = lower value 0.961 | locus YMR125W, strain sto1, stronger effect = lower value 0.947 | locus YMR129W, stronger effect = lower value 0.973 | locus YMR205C, strain PFK2, stronger effect = lower value 0.946 | locus YMR231W, strain pep5, stronger effect = lower value 0.974 | locus YNL071W, strain lat1, stronger effect = lower value 0.984 | locus YNL183C, strain NPR1, stronger effect = lower value 0.932 | locus YNL209W, strain ssb2, stronger effect = lower value 0.975 | locus YNL248C, strain rpa49, stronger effect = lower value 0.988 | locus YNL322C, strain KRE1 (second series), stronger effect = lower value 0.97 | locus YNR049C, strain mso1, stronger effect = lower value 0.989 | locus YOR001W, strain rrp6, stronger effect = lower value 0.991 | locus YOR070C, strain gyp1, stronger effect = lower value 0.988 | locus YOR080W, strain dia2, stronger effect = lower value 0.967 | locus YOR083W, strain WHI5, stronger effect = lower value 0.918 | locus YOR106W, strain vam3, stronger effect = lower value 0.974 | locus YOR231W, strain MKK1, stronger effect = lower value 0.968 | locus YOR265W, strain rbl2, stronger effect = lower value 0.961 | locus YOR270C, strain vph1, stronger effect = lower value 0.919 | locus YOR290C, strain snf2, stronger effect = lower value 0.943 | locus YPL051W, strain arl3, stronger effect = lower value 0.971 | locus YPL078C, strain atp4, stronger effect = lower value 0.987 | locus YPL106C, strain sse1, stronger effect = lower value 0.888 | locus YPL240C, strain hsp82, stronger effect = lower value 0.981 | locus YPL256C, strain CLN2, stronger effect = lower value 0.973
